Screening results as filed in PubChem BioAssay.
In the library only some 7.3% were active in any assay of this set; here they are far more common.
AmpC inh no detg – inhibitors of E. coli AmpC beta-lactamase without detergent; AmpC nitrocefin hydrolysis, absorbance 480 nm, 0.0001% Triton; Potency, µM (titrated, usually from 57.1 µM), inactives show at the highest dose activity change, negative = inhibition, usual class: inhibitors; actives 0.52% (n = 330,000);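 note: potency is the fitted concentration of half-maximal effect; plate controls were no compound for no effect and no enzyme for full effect; nearly all actives have a fitted effect of over 20% in size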
Target sequence (P00811 whole entry, looked up): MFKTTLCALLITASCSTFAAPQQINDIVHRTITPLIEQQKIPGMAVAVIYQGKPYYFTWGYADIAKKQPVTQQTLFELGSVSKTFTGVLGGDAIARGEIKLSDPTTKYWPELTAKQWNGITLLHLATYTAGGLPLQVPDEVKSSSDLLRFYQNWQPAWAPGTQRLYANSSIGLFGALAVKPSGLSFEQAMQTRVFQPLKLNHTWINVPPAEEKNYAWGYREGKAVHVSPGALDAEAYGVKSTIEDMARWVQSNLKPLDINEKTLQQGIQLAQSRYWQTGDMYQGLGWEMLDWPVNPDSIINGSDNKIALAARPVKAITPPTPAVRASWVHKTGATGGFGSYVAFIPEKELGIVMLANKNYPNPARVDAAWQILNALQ
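20 mM phosphate pH 7.0 + 0.01% (detergent screen) or 0.0001% Triton X-100; 5.3 nM AmpC reagent; cpd preinc 15 min RT; nitrocefin (800 uM stock) to start; A480 q20 s × 4 min; Activity was normalised to no-enzyme and no-compound control wells.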
HCV inh – HCV inhibition | Huh7.5.1 HCVcc-Cre infection, luciferase reporter, 44 h | Potency, µM (highest dose often 41.8 µM), for the others: at the top dose activity change, negative = inhibition, usual class: inhibitors | actives 3.4% (n = 340,000); note: potency is the fitted concentration of half-maximal effect
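Infectious HCVcc-Cre (~0.5 moi) was added to cells just after compound, with cells seeded 4 h earlier at 1,000 per well. Luciferase activity after 44 h culture reported infection; substrate was incubated 15 min at room temperature before reading.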
FMDV inh – antivirals against foot and mouth disease virus | AID 1159524 | FMDV antiviral cell-based qHTS | Potency, µM (titrated, usually from 57.9 µM), for the others: at the top dose activity change, negative = inhibition, actives largely listed as inhibitors | actives 1.2% (n = 410,000); calls by dose curve; tested in HEK293T cells; note: read-out not given here; potency is the fitted concentration of half-maximal effect; nearly all actives have a fitted effect of over 45% in size
AmpC inh detg – blocks E. coli AmpC beta-lactamase in detergent assay | actives 0.041% (n = 370,000) | AmpC hydrolysis of nitrocefin, absorbance 480 nm, 0.01% Triton | Potency, µM (doses to about 114 µM), inactives show at the highest dose activity change, negative = inhibition, usual class: inhibitors | P00811;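 note: potency is the fitted concentration of half-maximal effect; 0% = no-compound wells and -100% = no-enzyme wells; nearly all actives have a fitted effect of over 25% in size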
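AmpC (5.3 nM in the dispensed reagent) in 20 mM phosphate pH 7.0 with 0.01% (detergent screen) or 0.0001% Triton X-100 was preincubated with compounds for 15 min at room temperature. Nitrocefin was then added from an 800 uM solution, and hydrolysis was followed at 480 nm.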
HCMV antiviral – inhibitors of human cytomegalovirus; actives 4.5% (n = 410,000); AID 1259415; activity change, negative = inhibition, % at 57.5 µM; HFF cells, HCMV-luciferase reporter, 72 h; hits give low values; in the data active = activity change below about -60%; inconclusive = no clear call, values can overlap the other calls; inactive = above about -39%
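Luciferase read-out from HCMV-luciferase-infected HFFs (MOI 1 PFU/cell) 72 h post infection at 37C; compounds added after 16 h cell attachment; activity normalized between buffer-only basal and Salinomycin (10uM) inhibitor controls.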
* hit, by the source's call. Unless noted, calls come from the whole dose curve; as a rule, active = well fitted curve in the direction sought with a large enough effect; inconclusive = small, poorly fitted or top-dose-only effect, or another doubt; inactive = no such curve, though single readings can be large; an effect the other way counts as inactive or inconclusive. Unless noted, % is set by controls: 0 for no effect and ±100 for the full control effect.

Screening C#CCn1c(=NC(=O)c2cccs2)sc2cccc(OCC)c21 returned AmpC inh no detg -16%, HCV inh inconclusive, FMDV inh -21%, AmpC inh detg inconclusive and HCMV antiviral -67*.
For O=S1(=O)N[C@@H](Cc2ccccc2)COc2cc(NCCCN3CCOCC3)ccc21 the results were HCMV antiviral -22.
`COc1ccccc1-c1nc(S(=O)(=O)c2ccccc2)c(N2CCC(C)CC2)o1` gave FMDV inh -2%, AmpC inh detg 30% and HCMV antiviral 8.
CCCCCCCCN1C(=O)[C@@H](CC(=O)NCCCCc2ccccc2)C[C@@]2(C(=O)OC)C1=C[C@H](C(C)(C)C)O[C@@H]2C was read as HCMV antiviral -30.
COc1ccc(/C=C2\C(=O)OCc3cc(OC)c(OC)cc32)cc1OC was read as AmpC inh no detg -8%, HCV inh -12%, FMDV inh -14%, AmpC inh detg -17% and HCMV antiviral 37.
For CC(C)CC(=O)NC1CC(=O)N(c2ccc3c(c2)OCCO3)C1 (centres undefined) the results were FMDV inh -20%, AmpC inh detg -2% and HCMV antiviral 4.
For COc1ccc(C)cc1NC(=O)CC1COc2ccccc2O1 (centres undefined) the results were AmpC inh no detg -24%, HCV inh -8%, FMDV inh -16%, AmpC inh detg 1% and HCMV antiviral -61*.
For COc1cc(NC(=O)c2cc([N+](=O)[O-])ccc2NC(=O)CNC2CCCCC2)cc(OC)c1 the results were AmpC inh no detg -32%, HCV inh inconclusive, FMDV inh -6%, AmpC inh detg inconclusive and HCMV antiviral 15.
Screening CCCCNC(=O)c1nn2c(C(F)(F)F)cc(-c3ccccc3)nc2c1Br returned AmpC inh no detg 12%, HCV inh inconclusive, FMDV inh -25%, AmpC inh detg inconclusive and HCMV antiviral 31.
`Cc1ccc(Cn2ccsc2=NC(=O)CCl)cc1` gave AmpC inh no detg -1%, HCV inh 0.56µM*, FMDV inh inconclusive, AmpC inh detg 6% and HCMV antiviral -99*.
For O=C(CCC(=O)OCCOc1ccccc1)OCCOc1ccccc1 the results were FMDV inh -9% and HCMV antiviral -98*.
`CC1CCc2[nH]c3ccc(C(=O)N(C)CC(=O)Nc4ccccc4C(F)(F)F)cc3c2C1` (centres undefined) gave AmpC inh no detg 16%, HCV inh -22%, FMDV inh -3%, AmpC inh detg -6% and HCMV antiviral -88*.
`COC1C(C)OC(OC2CC(C)(O)Cc3cc4c(c(O)c32)C(=O)c2c(O)cc3c(c2C4=O)OC2OC3(C)C(O)C(N(C)C)C2O)C(OC)C1(C)OC` (centres undefined) gave HCV inh 4µM*, FMDV inh -9% and HCMV antiviral -98*.
Screening c1ccc(-c2nc(NCc3ccco3)c3ccccc3n2)nc1 returned AmpC inh no detg -7%, HCV inh inconclusive, FMDV inh inconclusive, AmpC inh detg inconclusive and HCMV antiviral -102*.
`CC(C)c1ccc2[nH]c(O)c(N=NC(=O)c3cccc(S(=O)(=O)N4CCCCC4)c3)c2c1` gave AmpC inh no detg 6.3µM*, HCV inh 11µM*, FMDV inh inconclusive, AmpC inh detg -3% and HCMV antiviral -24.
For CCOc1ccc(NS(=O)(=O)c2ccc(NC(=S)NC(C)=O)cc2)cc1 the results were AmpC inh no detg 1%, HCV inh inconclusive, FMDV inh 23%, AmpC inh detg 10% and HCMV antiviral -62*.
`CC1OC(CC(=O)O)CC2=C1C(=O)c1c(O)cccc1C2=O` (centres undefined) gave HCV inh 0.56µM*, FMDV inh 3.5µM* and HCMV antiviral -27.
`CC1CN(C(=O)c2cc(S(=O)(=O)N3CCCC3)ccc2Cl)CC(C)O1` (centres undefined) gave AmpC inh no detg -9%, HCV inh 5%, FMDV inh 11%, AmpC inh detg 1% and HCMV antiviral 7.
C=CCn1c(SCC(=O)c2ccc(O)c(O)c2)nnc1-c1cccc(C)c1 was read as AmpC inh no detg -25%, HCV inh inconclusive, FMDV inh 0%, AmpC inh detg 0% and HCMV antiviral -17.
O=C(CCSc1ccc(Cl)cc1)c1ccco1 was read as AmpC inh no detg -14%, HCV inh inconclusive, FMDV inh -12%, AmpC inh detg 1% and HCMV antiviral -64*.
For CC1(C)Cc2ccccc2C(NNC(=O)c2cccnc2)=N1 the results were AmpC inh no detg -14%, HCV inh 21%, FMDV inh -18%, AmpC inh detg -8% and HCMV antiviral -92*.
`CCC(C)S(=O)(=O)c1oc(-c2cccs2)nc1S(=O)(=O)c1ccccc1` (centres undefined) gave FMDV inh 28µM*, AmpC inh detg -5% and HCMV antiviral -102*.
Screening COc1ccc(C(=O)NCCN(C)C)c2nc3ccccc3cc12 returned HCV inh inconclusive, FMDV inh -11% and HCMV antiviral -100*.
Screening Cc1cc(-c2nnc(SCC(=O)Nc3ccccc3C)n2N)n[nH]1 returned AmpC inh no detg -9%, HCV inh 13%, FMDV inh -3%, AmpC inh detg -3% and HCMV antiviral -34.
Cc1cn(C2CC(N=[N+]=[N-])C(CO)O2)c(=O)[nH]c1=O (centres undefined) was read as FMDV inh -13%.
O=C(c1ccc(F)cc1F)C1CCN(c2ccc([N+](=O)[O-])cn2)CC1 was read as AmpC inh no detg -24%, HCV inh 4.5µM*, FMDV inh inconclusive, AmpC inh detg -4% and HCMV antiviral -77*.
Screening COCCn1c(C)cc(C(=O)COC(=O)c2cccc(O)c2)c1C returned AmpC inh no detg -7%, HCV inh -17%, FMDV inh 11µM*, AmpC inh detg -1% and HCMV antiviral -36.
`CC(C)c1nn2c(=O)cc(COC(=O)c3cccs3)nc2s1` gave FMDV inh 11%, AmpC inh detg -7% and HCMV antiviral -7.
For Cc1ccc(OCCCCNC(C)(C)C)c([N+](=O)[O-])c1 the results were AmpC inh no detg -8%, HCV inh inconclusive, FMDV inh -21%, AmpC inh detg -2% and HCMV antiviral -13.
`COc1ccc(CN(C)C(=O)c2cccc(S(=O)(=O)N3CCc4ccccc43)c2)c(OC)c1` gave AmpC inh no detg 82%, HCV inh inconclusive, FMDV inh 25%, AmpC inh detg -2% and HCMV antiviral -33.
For CC1=CC(=Nc2c(C)n(C)n(-c3ccccc3)c2=O)C=C(C)C1=O the results were AmpC inh no detg -18%, HCV inh 32%, FMDV inh inconclusive, AmpC inh detg -10% and HCMV antiviral -75*.
